We go through 18 compounds from PubChem BioAssay (NCATS).

The nature of assay [1]: AP1 Signaling Pathway (AID 357).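 Note: ME-180 reporter cells stimulated with EGF at its EC50 level; % is set by controls: 0 for no effect and ±100 for the full control effect.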 As to conditions: ME-180 AP-1-bla reporter, EGF-induced, beta-lactamase ratio, 5 h; at 17.2 µM (top of the series) unless noted. An outline of the steps: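 Modulation of EGF-driven AP-1 transcription was assessed with a beta-lactamase reporter in ME-180 cells. Compound and EC50 EGF were co-incubated 5 hours at 37 °C before 2.5-hour CCF4 loading at room temperature and dual-emission reading.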

The nature of assay [2]: NFAT Signaling Pathway (AID 444).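 Note: carbachol stimulus at about its EC50 of 1 µM final; % is set by controls: 0 for no effect and ±100 for the full control effect.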 The settings on record: Jurkat NFAT-bla M1, carbachol, beta-lactamase ratio, 5 h; at 17.2 µM (top of the series) unless noted. The procedure, abridged: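 Jurkat cells with NFAT-driven β-lactamase reporter and co-expressed M1 receptor, stimulated with carbachol (final 1 uM, ~EC50), compound titration, 5 h at 37 °C. CCF4 loaded 1 h at RT; 460/530 nm ratio gave %activity and AC50.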

Assay [3] can be described thus: Stat Signaling Pathway (AID 446).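 Note: ME-180 cervical cancer cells given 40 pM IL-6 alongside compound; SIE-controlled beta-lactamase reporter measured as 460/530 nm FRET emission ratio; % is set by controls: 0 for no effect and ±100 for the full control effect.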 The settings on record: ME-180 SIE beta-lactamase reporter, IL-6 stimulated, 5 h; at 17.2 µM (top of the series) unless noted. An outline of the steps:
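Reporter line: ME-180 cervical carcinoma, SIE-beta-lactamase. Treatment: compound with 40 pM IL-6, 5 hrs, 37 C, in low-serum OPTI-MEM with 10 mM HEPES pH 7.3. Detection: 460/530 nm fluorescence.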

Assay [4] has as its target Glucocorticoid receptor (Homo sapiens) (UniProt P04150). Description: GR-GFP Redistribution (AID 450;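 active = compounds whose dose series gives a full or clear partial fitted curve of increased nuclear translocation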; note: potency is the fitted concentration of half-maximal effect). As to conditions: U2OS GR-GFP nuclear translocation, laser cytometry, 2 h; series mostly up to 20.6 µM.
The nature of assay [5]: qHTS Assay for Identification of Small Molecule Agonists for Hypoxia Response Element Signaling Pathway (AID 914; active = well fitted activation curve with a large enough effect in the signal ratio, with a control signal flat, not every such curve was filed as active; the % refers to the signal ratio; note: potency is the fitted concentration of half-maximal effect; for activation: % of control where 0% means no effect). The settings on record: ME-180 (cervical carcinoma) HRE-bla reporter, beta-lactamase ratio, CoCl2, 17 h; activation: active compounds read high. The procedure, abridged:
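Positive modulation of EC50 CoCl2-induced hypoxia response element signaling is measured in ME-180 cells with a beta-lactamase reporter. Compounds are titrated, incubation runs 17 hours, and %Activity derives from the blue/green ratio.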
A general note: In qHTS, concentration-response curves come from the screen itself.

Unmarked numbers belong to inactive results. Records with an inconclusive call do not appear. Activity calls are given as the source filed them. Unless noted, calls come from the whole dose curve; as a rule, active = well fitted curve in either direction with a large enough effect (not every such curve was filed as active); inconclusive = small, poorly fitted or top-dose-only effect, or another doubt; inactive = flat fitted curve, though single readings scatter.

Sequence of Glucocorticoid receptor (Homo sapiens) (P04150 whole entry, looked up): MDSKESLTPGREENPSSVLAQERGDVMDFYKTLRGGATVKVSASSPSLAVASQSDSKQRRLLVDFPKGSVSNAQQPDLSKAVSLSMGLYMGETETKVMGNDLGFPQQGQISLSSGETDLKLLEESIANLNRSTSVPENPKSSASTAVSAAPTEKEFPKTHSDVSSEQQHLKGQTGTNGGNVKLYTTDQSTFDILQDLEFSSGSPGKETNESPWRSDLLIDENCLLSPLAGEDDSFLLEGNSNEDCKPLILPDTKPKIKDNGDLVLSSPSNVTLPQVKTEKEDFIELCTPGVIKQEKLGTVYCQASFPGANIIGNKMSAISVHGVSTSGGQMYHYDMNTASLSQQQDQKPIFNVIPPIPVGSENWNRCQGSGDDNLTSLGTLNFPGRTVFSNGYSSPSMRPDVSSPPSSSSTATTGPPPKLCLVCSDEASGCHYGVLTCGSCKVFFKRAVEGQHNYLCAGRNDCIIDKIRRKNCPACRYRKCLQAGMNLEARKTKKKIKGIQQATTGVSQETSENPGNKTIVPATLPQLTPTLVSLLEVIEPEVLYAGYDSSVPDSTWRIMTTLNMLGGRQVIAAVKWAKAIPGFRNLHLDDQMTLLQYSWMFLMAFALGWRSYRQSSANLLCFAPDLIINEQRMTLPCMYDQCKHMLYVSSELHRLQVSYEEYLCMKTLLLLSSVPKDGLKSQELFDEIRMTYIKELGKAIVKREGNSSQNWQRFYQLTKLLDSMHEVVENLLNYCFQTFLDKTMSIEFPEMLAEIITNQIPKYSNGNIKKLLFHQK

For the compound `COC(=O)c1ccc(=O)n(Cc2ccc3c(c2)OCO3)c1`, the activity change, negative = inhibition is -0.911% in assay [1] and 6.79% in assay [2]. The activity, negative = inhibition in assay [3] was -1.86%. Moreover, the Potency in assay [4] is greater than 20.6 µM. Further, in assay [5], the activation is 26.1%.

Regarding `COc1ccc(C(=O)C2CCCCC2=O)cc1` (stereo not given), the activity change, negative = inhibition in assay [1] is 2.34%; in assay [2], -0.888%. Besides, in assay [3], the activity, negative = inhibition is 8.28%. In addition, the Potency in assay [4] was greater than 20.6 µM. The activation in assay [5] was 5.32%.

With `COCc1cc(C)nc(N)c1C#N`, the activity change, negative = inhibition is 5.99% in assay [1] and -10.9% in assay [2]. The activity, negative = inhibition in assay [3] is -0.857%. In addition, the Potency in assay [4] was greater than 20.6 µM. Moreover, the activation in assay [5] was 1.6%.

With `CCN(CC)Cc1c(O)ccc2c(C)c(CC(=O)OC)c(=O)oc12`, the activity change, negative = inhibition in assay [1] was 14.2%; in assay [2], 25.4%. For the same compound, in assay [3], the activity, negative = inhibition is 8.46%. Also, the Potency is greater than 20.6 µM in assay [4] and 10 µM (active) in assay [5].

`COc1ccc(CCn2c(=N)c(C#N)cc3c(=O)n4ccccc4nc32)cc1`: the activity change, negative = inhibition in assay [1] was -1.65%; in assay [2], -0.836%. The activity, negative = inhibition in assay [3] was 3.03%. In assay [4], the Potency is greater than 20.6 µM. For the same compound, the activation in assay [5] is 22.3%.

For `Fc1ccc(-c2cnc[nH]2)cc1`, the values for the activity change, negative = inhibition in assay [1] and in assay [2] were 3.07% and -3.45%, respectively. In addition, the activity, negative = inhibition in assay [3] is -3.45%. Moreover, in assay [4], the Potency is greater than 20.6 µM. Besides, the activation in assay [5] was 14%.

Regarding `Cn1ccnc1SCCC#N`, the activity change, negative = inhibition was -0.27% in assay [1] and -6.48% in assay [2]. Also, the activity, negative = inhibition in assay [3] is 5.85%. Also, the Potency in assay [4] was greater than 20.6 µM. In addition, the activation in assay [5] was 14%.

As to `CCOc1ccc(CSC(CC(=O)O)C(=O)O)cc1` (stereo not given), the activity change, negative = inhibition is -0.441% in assay [1] and -5.85% in assay [2]. In assay [3], the activity, negative = inhibition is 11.1%. The Potency in assay [4] is greater than 20.6 µM. In assay [5], the activation is 14.8%.

Take `CSc1nc(C)c2c(c1C#N)CCCC2`: the activity change, negative = inhibition is -16.1% in assay [1] and -18.1% in assay [2]. The activity, negative = inhibition in assay [3] was 16.1%. Further, the Potency in assay [4] is greater than 20.6 µM. Moreover, the activation in assay [5] was -4.49%.

Regarding `Cc1cc(C)n(C(=O)CNC(=O)c2ccc3c(c2)OCCO3)n1`, the activity change, negative = inhibition in assay [1] is -0.109%; in assay [2] it was -6.13%. Also, the activity, negative = inhibition in assay [3] was 7.28%. Further, the Potency in assay [4] was greater than 20.6 µM. Further, in assay [5], the activation was -10.8%.

`O=c1cc(N2CCCCC2)nc2n1CCCS2`: the results for the activity change, negative = inhibition in assay [1] and in assay [2] were -18.5% and -21.5%, respectively. Also, the activity, negative = inhibition in assay [3] was -10.2%. Moreover, the Potency in assay [4] is greater than 20.6 µM; in assay [5] it was 6.31 µM (active).

On to `COc1cc(-c2cc(C(F)(F)F)n3ncc(C(=O)O)c3n2)cc(OC)c1OC`, for which the activity change, negative = inhibition in assay [1] is 3.69%; in assay [2], 3.34%. Besides, in assay [3], the activity, negative = inhibition was 1.42%. The Potency in assay [4] is greater than 20.6 µM. For the same compound, in assay [5], the activation is 13.9%.

With `COC(=O)[C@H]1CCCN1C(=O)Nc1cccc(Oc2c(F)c(F)c(F)c(F)c2F)c1`, the activity change, negative = inhibition is -14.6% in assay [1] and -9.08% in assay [2]. Also, in assay [3], the activity, negative = inhibition is -7.79%. Besides, the Potency in assay [4] is greater than 20.6 µM. The activation in assay [5] was -9.38%.

On to `COC(=O)/C(C#N)=C1/SC=C(C)N1c1ccccc1`, for which the figures for the activity change, negative = inhibition in assay [1] and in assay [2] were 1.21% and 3.89%, respectively. The activity, negative = inhibition in assay [3] is 4.42%. Moreover, the Potency in assay [4] is greater than 20.6 µM. Moreover, the activation in assay [5] was -6.52%.

In the case of `Cc1nnc(SCCC#N)n(CCC#N)c1=O`, the results for the activity change, negative = inhibition in assay [1] and in assay [2] were 25.1% and -2.84%, respectively. For the same compound, the activity, negative = inhibition in assay [3] was -5.67%. In addition, in assay [4], the Potency was greater than 20.6 µM. Besides, the activation in assay [5] was 15.5%.

Regarding `Cc1cc(C)nc(NC2=NCC(=O)N2c2ccc(Cl)cc2)n1`, the activity change, negative = inhibition is 0.0978% in assay [1] and -13.8% in assay [2]. For the same compound, the activity, negative = inhibition in assay [3] was 5.94%. For the same compound, the Potency in assay [4] was greater than 20.6 µM. Further, the activation in assay [5] is 16.5%.

Regarding `CC1(C)CC(=O)c2cc(C(=O)N3CCCC(C)(C)C3)c(=O)n(-c3ccccc3)c2C1`, the activity change, negative = inhibition is 8.53% in assay [1] and -0.00696% in assay [2]. The activity, negative = inhibition in assay [3] was -7.18%. Further, the Potency was greater than 20.6 µM in assay [4] and 3.98 µM (active) in assay [5].

Consider `COC(=O)C(NC(C)=O)(Nc1ccc(Br)cn1)C(F)(F)F` (stereo not given), for which the activity change, negative = inhibition in assay [1] was 0.568%; in assay [2] it was 3.2%. For the same compound, the activity, negative = inhibition in assay [3] was -10.2%. For the same compound, in assay [4], the Potency is greater than 20.6 µM. The activation in assay [5] was 3.3%.
